Measured values published in ChEMBL document CHEMBL3988442, “University of Dundee, Small-Polar-MMV Screening Library” (2021).
For some of these results: Entries with a potency or affinity are not part of this list.

Tests used:
Design in all cases: scale not given: direction of the effect not stated beside the values
[1] = target: Protein translocase subunit SecA (Escherichia coli (strain K12)) (UniProt P10408); assay: Assay to Identify E. coli SecA ATPase Inhibitors; format: functional; settings: 30 µM
[2] = target: T1, Ubiquitin-activating enzyme e1, putative (Leishmania donovani (strain BPK282A1)) (UniProt E9BSI1); assay: Leishmania donovani Ubiquitin Activating Enzyme (LdE1); format: functional; settings: 30 µM
T1 sequence (whole entry): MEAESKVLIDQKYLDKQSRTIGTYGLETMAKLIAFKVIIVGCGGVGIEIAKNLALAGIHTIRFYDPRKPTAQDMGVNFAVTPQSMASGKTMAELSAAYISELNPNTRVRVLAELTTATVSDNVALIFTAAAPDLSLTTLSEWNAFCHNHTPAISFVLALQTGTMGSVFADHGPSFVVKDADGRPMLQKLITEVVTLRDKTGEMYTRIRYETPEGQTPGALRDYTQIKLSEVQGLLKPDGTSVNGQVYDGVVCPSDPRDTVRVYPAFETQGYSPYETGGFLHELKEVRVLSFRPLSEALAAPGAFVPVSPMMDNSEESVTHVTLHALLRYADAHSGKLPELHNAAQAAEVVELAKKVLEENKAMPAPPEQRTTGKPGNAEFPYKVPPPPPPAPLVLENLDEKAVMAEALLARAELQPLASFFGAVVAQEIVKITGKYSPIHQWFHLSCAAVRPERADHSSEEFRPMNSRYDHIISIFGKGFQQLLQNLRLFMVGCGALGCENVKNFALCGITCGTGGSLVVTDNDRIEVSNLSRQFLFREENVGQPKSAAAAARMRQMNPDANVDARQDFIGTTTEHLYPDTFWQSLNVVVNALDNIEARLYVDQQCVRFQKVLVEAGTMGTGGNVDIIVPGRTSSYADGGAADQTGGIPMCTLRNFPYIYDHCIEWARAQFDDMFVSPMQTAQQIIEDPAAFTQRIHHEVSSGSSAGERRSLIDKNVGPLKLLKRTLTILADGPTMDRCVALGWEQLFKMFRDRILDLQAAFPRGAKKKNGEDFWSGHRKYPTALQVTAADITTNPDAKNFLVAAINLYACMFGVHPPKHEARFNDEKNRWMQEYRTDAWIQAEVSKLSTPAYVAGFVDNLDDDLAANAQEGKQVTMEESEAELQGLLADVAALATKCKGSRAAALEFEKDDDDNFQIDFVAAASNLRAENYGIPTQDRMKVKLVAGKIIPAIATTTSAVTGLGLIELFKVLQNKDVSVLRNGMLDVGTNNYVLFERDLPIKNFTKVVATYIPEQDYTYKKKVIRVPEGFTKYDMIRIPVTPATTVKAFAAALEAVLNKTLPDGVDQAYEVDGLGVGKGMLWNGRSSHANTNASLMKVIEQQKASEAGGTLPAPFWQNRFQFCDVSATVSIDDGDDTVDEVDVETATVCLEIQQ

[3] = target: AMP-activated protein kinase, AMPK (Homo sapiens) (UniProt P54646+O43741+P54619+Q9UGJ0+Q9Y478+Q13131+Q9UGI9); assay: AMP-dependent Kinase enzyme assay. An in vitro enzyme assay that detects ADP turnover that is directly proportional to AMPK activity. This uses naive AMPK that is activated during the assay with MK-8722; format: functional; settings: 30 µM
[4] = target: Sialic acid-binding Ig-like lectin 9 (Homo sapiens) (UniProt Q9Y336); assay: Hs-Siglec9 ALPHAscreen SOP 20170721; settings: 10 µM
Trypanosoma cruzi = assay: Trypanosoma cruzi phosphomannomutase and mannose-1-phosphate guanylyltransferase assay; format: functional; settings: 10 µM
[5] = target: T2, Arginase-2, mitochondrial (Homo sapiens) (UniProt P78540); assay: in vitro enzyme assay to detect the production of urea directly proportional to the activity of Arginase II; format: functional; settings: 33.3 µM; note: in the data most compounds retested in dose-response had high values
T2 sequence (whole entry): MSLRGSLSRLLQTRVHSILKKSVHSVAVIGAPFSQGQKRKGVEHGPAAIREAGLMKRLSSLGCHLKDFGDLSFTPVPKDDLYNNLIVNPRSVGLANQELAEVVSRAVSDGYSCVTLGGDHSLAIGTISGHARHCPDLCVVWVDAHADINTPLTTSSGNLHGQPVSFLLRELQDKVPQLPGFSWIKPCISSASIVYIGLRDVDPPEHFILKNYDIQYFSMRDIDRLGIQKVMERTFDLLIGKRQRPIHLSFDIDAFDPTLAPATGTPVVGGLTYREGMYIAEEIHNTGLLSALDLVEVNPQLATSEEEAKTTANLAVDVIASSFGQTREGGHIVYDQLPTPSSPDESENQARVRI

[6] = target: T3, Proteasome subunit beta (Trypanosoma cruzi) (UniProt O96673); assay: Trypanosoma cruzi proteasome chymotrypsin-like activity (TcProtChymo) assay.; note: in the data most compounds retested in dose-response had high values; format: functional; settings: 9.37 µM
T3 sequence (whole entry): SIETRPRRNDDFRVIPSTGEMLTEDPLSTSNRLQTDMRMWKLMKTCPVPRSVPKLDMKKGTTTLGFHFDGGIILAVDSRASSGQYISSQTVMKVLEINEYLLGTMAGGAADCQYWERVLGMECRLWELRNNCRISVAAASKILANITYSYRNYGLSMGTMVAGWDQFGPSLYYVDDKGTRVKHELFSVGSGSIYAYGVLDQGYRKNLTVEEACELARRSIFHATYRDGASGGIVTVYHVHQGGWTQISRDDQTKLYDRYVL

Homo sapiens = species: Homo sapiens; assay: To identify inhibition of the IFN signalling (Jak-Stat) pathway via expression of an eGFP reporter gene under the control of an IFN-stimulated response element (ISRE) containing MxA promoter.; format: functional; settings: 30 µM
[7] = target: T4, Tyrosyl-tRNA synthetase, putative (Trypanosoma cruzi (strain CL Brener)) (UniProt Q4DSP6); assay: Trypanosoma cruzi tyrosyl tRNA synthetase (TcYRS) _High Tyrosine SOP; format: functional; settings: 30 µM; note: in the data most compounds retested in dose-response had high values
T4 sequence (whole entry): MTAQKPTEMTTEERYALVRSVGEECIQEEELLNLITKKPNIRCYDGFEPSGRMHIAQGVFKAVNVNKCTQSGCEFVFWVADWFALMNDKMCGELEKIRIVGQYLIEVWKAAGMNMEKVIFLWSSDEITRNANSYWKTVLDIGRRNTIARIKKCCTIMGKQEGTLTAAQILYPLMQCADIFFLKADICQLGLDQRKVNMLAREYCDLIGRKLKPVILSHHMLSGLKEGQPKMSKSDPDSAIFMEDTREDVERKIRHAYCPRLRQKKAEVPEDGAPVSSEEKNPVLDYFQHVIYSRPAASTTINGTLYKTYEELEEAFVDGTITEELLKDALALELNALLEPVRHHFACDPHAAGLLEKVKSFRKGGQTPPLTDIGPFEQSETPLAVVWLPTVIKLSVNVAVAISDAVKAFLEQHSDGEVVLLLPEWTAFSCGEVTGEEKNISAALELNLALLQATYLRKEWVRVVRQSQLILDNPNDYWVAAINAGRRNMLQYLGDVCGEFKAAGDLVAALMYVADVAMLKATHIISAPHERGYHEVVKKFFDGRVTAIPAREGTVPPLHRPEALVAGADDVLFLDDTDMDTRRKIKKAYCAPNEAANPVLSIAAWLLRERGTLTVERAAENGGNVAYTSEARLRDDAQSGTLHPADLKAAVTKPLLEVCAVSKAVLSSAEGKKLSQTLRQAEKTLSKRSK

[8] = target: T4, Tyrosyl-tRNA synthetase, putative (Trypanosoma cruzi (strain CL Brener)); assay: Trypanosoma cruzi tyrosyl tRNA synthetase (TcYRS) SOP; format: functional; settings: 30 µM
[9] = target: Chromo domain-containing protein 1 (Saccharomyces cerevisiae (strain ATCC 204508 / S288c) (Baker's yeast)) (UniProt P32657); assay: ScCHD-1 Enzyme Inhibition Assay; format: functional; settings: 30 µM; note: in the data most compounds retested in dose-response had high values
Chromo domain-containing protein 1 (Saccharomyces cerevisiae (strain ATCC 204508 / S288c) (Baker's yeast)), sequence (P32657 whole entry, the tested form may be a part): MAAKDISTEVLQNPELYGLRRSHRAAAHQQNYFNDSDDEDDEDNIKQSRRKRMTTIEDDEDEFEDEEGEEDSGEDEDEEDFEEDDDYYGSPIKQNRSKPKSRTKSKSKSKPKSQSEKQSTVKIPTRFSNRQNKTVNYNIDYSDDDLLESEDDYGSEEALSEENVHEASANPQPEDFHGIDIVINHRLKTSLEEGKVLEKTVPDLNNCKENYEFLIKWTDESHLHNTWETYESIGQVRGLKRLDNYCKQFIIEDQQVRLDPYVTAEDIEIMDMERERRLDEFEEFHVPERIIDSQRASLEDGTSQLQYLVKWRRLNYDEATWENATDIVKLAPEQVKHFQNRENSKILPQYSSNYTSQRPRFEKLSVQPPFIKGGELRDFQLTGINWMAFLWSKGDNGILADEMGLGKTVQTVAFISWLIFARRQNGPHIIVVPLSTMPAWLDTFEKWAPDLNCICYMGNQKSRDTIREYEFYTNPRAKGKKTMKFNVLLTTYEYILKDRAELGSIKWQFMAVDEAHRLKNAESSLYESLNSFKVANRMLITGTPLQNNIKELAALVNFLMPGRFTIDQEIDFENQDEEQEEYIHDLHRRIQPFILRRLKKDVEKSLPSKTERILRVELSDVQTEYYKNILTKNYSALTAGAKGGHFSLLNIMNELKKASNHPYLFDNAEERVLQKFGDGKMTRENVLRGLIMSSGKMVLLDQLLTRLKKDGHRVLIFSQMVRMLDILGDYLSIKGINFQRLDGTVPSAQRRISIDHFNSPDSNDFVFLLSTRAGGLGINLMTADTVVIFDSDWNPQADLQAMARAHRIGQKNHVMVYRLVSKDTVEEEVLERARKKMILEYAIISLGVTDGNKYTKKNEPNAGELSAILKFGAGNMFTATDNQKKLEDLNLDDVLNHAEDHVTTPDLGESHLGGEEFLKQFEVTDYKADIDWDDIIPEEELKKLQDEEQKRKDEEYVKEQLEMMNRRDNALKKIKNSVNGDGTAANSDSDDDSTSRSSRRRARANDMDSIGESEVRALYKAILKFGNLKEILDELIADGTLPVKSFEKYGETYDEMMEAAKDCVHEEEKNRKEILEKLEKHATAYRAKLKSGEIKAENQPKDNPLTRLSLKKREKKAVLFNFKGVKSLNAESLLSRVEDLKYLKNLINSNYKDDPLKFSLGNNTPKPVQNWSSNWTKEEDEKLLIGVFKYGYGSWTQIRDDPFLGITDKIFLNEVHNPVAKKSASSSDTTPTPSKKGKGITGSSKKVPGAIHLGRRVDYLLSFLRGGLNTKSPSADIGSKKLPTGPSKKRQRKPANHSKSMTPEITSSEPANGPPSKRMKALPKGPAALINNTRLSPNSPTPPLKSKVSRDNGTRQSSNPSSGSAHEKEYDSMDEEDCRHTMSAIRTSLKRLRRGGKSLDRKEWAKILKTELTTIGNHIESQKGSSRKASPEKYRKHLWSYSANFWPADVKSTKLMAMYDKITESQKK

Sialic acid-binding Ig-like lectin 9 (Homo sapiens), sequence (Q9Y336 whole entry): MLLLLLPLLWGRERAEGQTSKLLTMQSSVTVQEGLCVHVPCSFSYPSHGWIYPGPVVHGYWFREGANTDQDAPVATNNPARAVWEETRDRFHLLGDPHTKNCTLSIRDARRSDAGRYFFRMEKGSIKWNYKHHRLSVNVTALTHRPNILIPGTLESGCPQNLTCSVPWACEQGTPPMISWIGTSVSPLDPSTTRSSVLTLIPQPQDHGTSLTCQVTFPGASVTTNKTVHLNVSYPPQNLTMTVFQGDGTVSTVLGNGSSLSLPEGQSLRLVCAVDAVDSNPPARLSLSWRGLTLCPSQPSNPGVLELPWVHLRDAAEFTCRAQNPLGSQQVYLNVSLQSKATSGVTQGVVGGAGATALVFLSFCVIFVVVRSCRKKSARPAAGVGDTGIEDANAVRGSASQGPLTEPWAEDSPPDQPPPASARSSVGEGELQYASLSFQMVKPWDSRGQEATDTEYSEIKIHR
Protein translocase subunit SecA (Escherichia coli (strain K12)), sequence (P10408 whole entry): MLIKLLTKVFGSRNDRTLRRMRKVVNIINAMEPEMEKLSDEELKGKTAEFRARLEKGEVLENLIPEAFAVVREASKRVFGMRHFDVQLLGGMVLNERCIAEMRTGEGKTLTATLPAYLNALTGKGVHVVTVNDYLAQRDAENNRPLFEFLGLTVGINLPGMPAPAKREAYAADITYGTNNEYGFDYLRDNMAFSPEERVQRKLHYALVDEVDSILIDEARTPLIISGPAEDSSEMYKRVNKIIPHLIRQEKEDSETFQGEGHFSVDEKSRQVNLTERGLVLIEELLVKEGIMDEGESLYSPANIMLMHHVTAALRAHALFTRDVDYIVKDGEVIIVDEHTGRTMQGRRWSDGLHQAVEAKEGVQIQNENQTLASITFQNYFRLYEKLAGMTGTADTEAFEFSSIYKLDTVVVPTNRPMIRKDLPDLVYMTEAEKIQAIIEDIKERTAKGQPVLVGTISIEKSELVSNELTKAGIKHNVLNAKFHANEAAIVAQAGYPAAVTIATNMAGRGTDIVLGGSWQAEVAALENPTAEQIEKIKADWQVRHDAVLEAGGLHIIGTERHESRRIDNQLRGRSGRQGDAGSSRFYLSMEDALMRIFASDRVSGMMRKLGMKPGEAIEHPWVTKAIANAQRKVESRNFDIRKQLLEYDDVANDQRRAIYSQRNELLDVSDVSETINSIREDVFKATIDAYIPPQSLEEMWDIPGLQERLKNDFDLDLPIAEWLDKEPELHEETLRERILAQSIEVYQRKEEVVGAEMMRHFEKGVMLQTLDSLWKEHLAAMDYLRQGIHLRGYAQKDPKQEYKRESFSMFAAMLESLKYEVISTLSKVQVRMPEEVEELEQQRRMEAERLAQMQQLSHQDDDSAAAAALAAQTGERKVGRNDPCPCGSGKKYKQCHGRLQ

Row | SMILES | Percent Effect [1] | Percent Effect [2] | Percent Effect [3] | Percent Effect [4] | Percent Effect (Trypanosoma cruzi) | Percent Effect [5] | Percent Effect [6] | Percent Effect (Homo sapiens) | Percent Effect [7] | Percent Effect [8] | Percent Effect [9]
1 | O=C(CCNC(=O)c1ccccc1)Nc1ccncc1 | 1.26% | 10.5% | 6.49% | -0.508% | -4.58% | -8.28% | 13.5% | 3.87% | 2.13% | 10.4% | -2.65%
2 | CC(C)n1ncc2c1NC(=O)CSC2C(C)(C)C (configuration not stated) | -4% | 17.3% | -3.06% | 7.25% | 3.14% | -3.7% | 8.69% | 8.09% | 5.29% | 12.8% | -8.28%
3 | CCn1cc2c(n1)CN(Cc1ccncc1)CC2COCC1CC1 (configuration not stated) | -3.54% | 10.7% | 12.3% | 6.03% | -1.97% | -0.699% | 10.7% | 4.31% | 6.38% | 11.5% | -6.9%
4 | O=S1(=O)c2ccccc2C2(CCN(Cc3ccccc3)C2)N1CC1CC1 (configuration not stated) | -1.03% | 0% | 12.2% | 4.58% | 1.18% | 2.1% | -0.264% | 32.1% | 3.19% | 3.85% | 2.59%
5 | O=C(c1ccc(F)cc1)N1C[C@@H]2OCCN(c3ncccn3)[C@@H]2C1 | -5.16% | 5.33% | 3.73% | 9.86% | -5.02% | -19.9% | 5.98% | -2.35% | 2.08% | 15% | -9.01%
6 | CN(Cc1ccsc1)C(=O)CN1CCCC1Cn1cccn1 (configuration not stated) | -3.48% | -18.2% | 2.08% | -4.38% | 5% | -1.05% | 3.8% | -6.97% | 11.4% | 7.06% | 4.97%
7 | c1nc2c(c(C3CC3)n1)CCN(Cc1ccc3c(c1)OCO3)CC2 | -2.79% | -5.48% | 3.53% | 13.7% | 4.37% | -0.399% | 7.45% | 8.17% | 6.25% | 1.24% | -2.36%
8 | Cn1cc(CN2CC[C@H]3C[C@H](c4nc(C5CC5)cs4)O[C@@H]3C2)cn1 | -0.2% | 18.2% | -0.28% | 13.1% | 6.59% | -9.65% | 10.8% | 12.1% | 4.3% | 16.1% | -1.85%
9 | Cc1noc(C)c1CNCC1CCN(CC(O)c2ccccc2)CC1 (configuration not stated) | -1.37% | 11.4% | -4.26% | 6.03% | -1.54% | -1.5% | 9.09% | -17.5% | 4.17% | 17.7% | -18%
10 | O=C(c1cccs1)N1CCC(O)(CN2CCc3ccccc3C2)C1 (configuration not stated) | -1.45% | 4.05% | 0.49% | 2.19% | -4.74% | 5.34% | 11.7% | 7.61% | 2.15% | 3.9% | -12.6%
11 | O=c1n(CCSCc2ccccc2F)nc2ccccn12 | -4.09% | 7.79% | 0.704% | -1.41% | 7.15% | 4% | 1.7% | 16.8% | 0.952% | 11.8% | -29.5%
12 | c1ccc(-c2nccc(CNCC3CCCN3c3cccnn3)n2)cc1 (configuration not stated) | -3.71% | -18.4% | 3.25% | -4.68% | -0.94% | 0.383% | -0.501% | 20.1% | 6.37% | -2.44% | 11.3%
13 | CCc1nsc(NC2CCCn3nc(CC)nc32)n1 (configuration not stated) | -6.19% | 8% | -4.68% | 26% | 7.3% | 6.25% | 13.6% | 0.363% | 3.83% | 13.6% | -7.22%
14 | CN(Cc1ccc(C#N)cc1)Cc1noc(C(C)(C)C)n1 | -3.57% | 0% | -1.73% | 0.255% | -0.885% | 2.76% | 3% | 8.86% | -1.07% | -1.24% | 2.69%
15 | CC(C)(CNC(=O)CCOc1cccc(F)c1)C(N)=O | -1.29% | 7.89% | 1.89% | 3.39% | -7.14% | 3.06% | 10.5% | 12% | 5.39% | 12.2% | -1.57%
16 | CC(C)c1nc(C2CCCN2C(=O)c2cnc[nH]2)no1 (configuration not stated) | -7.47% | 8.11% | 3.18% | 5.28% | -6.96% | 0.554% | -5.75% | 23.2% | 0% | 1.22% | 4.79%
17 | Cc1ccc2c(ccn2CCC(=O)NC[C@@H]2CCCN3CCCC[C@H]23)c1 | -5.55% | 12% | -3.71% | 5.07% | 4.71% | -6.87% | 14.1% | -2.77% | 3.17% | 10.3% | -4.06%
